PubChem BioAssay (Tox21)
Where “and” joins values, the source holds several entries; their conditions need not be identical. Equal values may be shown once. Inconclusive results are not listed. Where a call stands in place of a potency, no number is given. Some structures have more than one record in an assay (separate samples or runs), and their calls can disagree. Calls of active or inactive are those of the source. Unless noted, the call rests on the fitted dose curve.

How the values were obtained:
[1] = Nuclear factor erythroid 2-related factor 2/antioxidant responsive element (Nrf2/ARE) small molecule agonists: qHTS cell viability counter screen in human keratinocytes (AID 1919968; active means well fitted curve in the direction sought with a large enough effect in the repeat runs; an effect the other way counts as inactive or inconclusive; further: nearly all actives have a fitted effect of over 55% in size; further: potency means the concentration at half of the fitted maximal effect)
Outline: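 Cytotoxicity was multiplexed with the Nrf2/ARE luciferase assay in the same wells. Stably transfected HaCaT keratinocytes were treated with test compounds for 23 h at 37 C. Cell viability was then measured by CellTiter-Fluor fluorescence.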

[2] = biological target: Gonadotropin-releasing hormone receptor (Homo sapiens) (UniProt P30968); experiment: Human gonadotropin-releasing hormone receptor (GnRHR) small molecule agonists, calcium flux assay in GnRHR-HEK293 cells (AID 1920063); further: nearly all actives have a fitted effect of over 35% in size
Chain of Gonadotropin-releasing hormone receptor (Homo sapiens) (P30968 whole entry, looked up): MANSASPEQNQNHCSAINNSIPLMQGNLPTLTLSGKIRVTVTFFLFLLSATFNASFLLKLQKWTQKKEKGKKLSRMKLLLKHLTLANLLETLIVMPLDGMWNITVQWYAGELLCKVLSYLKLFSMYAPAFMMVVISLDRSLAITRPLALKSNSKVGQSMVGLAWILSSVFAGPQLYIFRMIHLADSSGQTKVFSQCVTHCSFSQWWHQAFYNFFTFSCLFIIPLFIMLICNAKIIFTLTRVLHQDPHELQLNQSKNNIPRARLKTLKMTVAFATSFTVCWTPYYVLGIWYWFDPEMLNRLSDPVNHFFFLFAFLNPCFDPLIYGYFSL
Outline: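 Agonist activity was measured as intracellular calcium flux in HEK293 cells engineered to stably express human GnRHR. After dye loading for 1 hour at 37 C, compounds in DMSO were added and fluorescence was followed for 3 minutes.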

[3] = biological target: KiSS-1 receptor (Homo sapiens) (UniProt Q969F8); experiment: Human kisspeptin (KISS1R) small molecule agonists, calcium flux assay in KISS1R-HEK293 cells (AID 1920064; active means well fitted curve in the direction sought with a large enough effect in the repeat runs; an effect the other way counts as inactive or inconclusive)
Chain of KiSS-1 receptor (Homo sapiens) (Q969F8 whole entry, looked up): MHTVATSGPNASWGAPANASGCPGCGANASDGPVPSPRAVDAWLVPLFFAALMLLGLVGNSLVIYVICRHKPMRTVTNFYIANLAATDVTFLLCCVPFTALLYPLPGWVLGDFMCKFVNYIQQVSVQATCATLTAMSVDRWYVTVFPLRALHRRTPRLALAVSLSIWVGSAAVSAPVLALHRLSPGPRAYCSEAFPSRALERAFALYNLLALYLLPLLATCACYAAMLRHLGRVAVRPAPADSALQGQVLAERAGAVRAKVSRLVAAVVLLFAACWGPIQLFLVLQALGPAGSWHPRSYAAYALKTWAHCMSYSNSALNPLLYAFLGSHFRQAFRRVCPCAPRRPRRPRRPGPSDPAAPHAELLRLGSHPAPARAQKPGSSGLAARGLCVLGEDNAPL
Outline: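 Agonist activity is monitored as intracellular calcium rise in engineered HEK293 cells carrying human KISS1R. Cells are dye-loaded for 1 h at 37 C before compound addition, and fluorescence is recorded for 3 min.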

[4] = G protein-coupled receptor (GPCR) small molecule agonists, calcium flux assay: HEK293 wild type cell line counter screen (AID 1920065)
Outline: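 Seed cells, incubate 18 h (37 C, 5% CO2); add calcium dye, 1 h at 37 C; pin-transfer compounds, ATP control or DMSO; read fluorescence 480/540 nm each second for 3 min.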

[5] = p53 small molecule agonists, cell-based qHTS assay with human liver microsomes (AID 1963577);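 further: p53 response element beta-lactamase reporter cells with liver microsomes plus NADPH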
Outline: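 Reporter activation was measured by LiveBLAzer fluorescence intensity in p53RE-bla cells, which had been exposed to compounds for 16 h at 37 C alongside 0.5 mg/mL human liver microsomes and 0.5 mg/mL NADPH (final concentrations).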

[6] = p53 small molecule agonists, cell-based qHTS assay with rat liver microsomes (AID 1963578)
Outline: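 Compound in DMSO added to p53RE-bla cells 5 h post-plating; rat microsomes/NADPH 0.5 mg/mL final; 16 h, 37 C; LiveBLAzer 2 h RT.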

[7] = p53 small molecule agonists, cell-based qHTS assay with human liver microsomes: qHTS cell viability counter screen (AID 1963579); further: nearly all actives have a fitted effect of over 45% in size; further: potency means the concentration at half of the fitted maximal effect
Outline: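 HLM-supplemented (0.5 mg/mL final) and NADPH-supplemented (0.5 mg/mL final) p53RE-bla cultures, 4,000 cells per well, were dosed with compounds in DMSO for 16 h at 37 C; luminescent ATP detection (CellTiter-Glo, 30 min, room temperature) quantified surviving cells.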

[8] = p53 small molecule agonists, cell-based qHTS assay with rat liver microsomes: qHTS cell viability counter screen (AID 1963580); further: nearly all actives have a fitted effect of over 45% in size
Outline: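 Counter screen for cytotoxicity under metabolic activation: rat liver microsomes and NADPH, 0.5 mg/mL final each, added with compounds to p53RE-bla HCT-116 cells; 16 h at 37 C, then ATP luminescence read.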

[9] = p53 small molecule agonists, cell-based qHTS assay: qHTS cell viability counter screen (AID 1963581); further: nearly all actives have a fitted effect of over 45% in size
Outline: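 Viability was counter-screened in parallel with the p53 agonist reporter by measuring intracellular ATP luminescence in the same HCT-116 p53RE-bla wells after 16 h compound treatment at 37 C.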

[10] = biological target: 5-hydroxytryptamine receptor 2A (Homo sapiens) (UniProt P28223); experiment: 5-hydroxytryptamine receptor 2A (HTR2A) small molecule agonists, cell-based qHTS assay (AID 1963587); further: nearly all actives have a fitted effect of over 30% in size
Chain of 5-hydroxytryptamine receptor 2A (Homo sapiens) (P28223 whole entry, looked up): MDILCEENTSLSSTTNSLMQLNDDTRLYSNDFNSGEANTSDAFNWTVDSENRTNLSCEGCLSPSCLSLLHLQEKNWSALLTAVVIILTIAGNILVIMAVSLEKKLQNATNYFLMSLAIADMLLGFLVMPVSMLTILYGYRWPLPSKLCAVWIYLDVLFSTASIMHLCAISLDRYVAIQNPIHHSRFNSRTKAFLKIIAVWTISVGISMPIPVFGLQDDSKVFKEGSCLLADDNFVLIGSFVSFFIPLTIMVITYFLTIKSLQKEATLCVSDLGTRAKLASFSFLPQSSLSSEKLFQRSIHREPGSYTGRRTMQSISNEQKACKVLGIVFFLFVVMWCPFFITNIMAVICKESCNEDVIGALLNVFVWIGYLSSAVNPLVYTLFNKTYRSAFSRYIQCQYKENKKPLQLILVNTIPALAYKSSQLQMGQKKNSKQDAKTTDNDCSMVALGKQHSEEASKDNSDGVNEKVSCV
Outline: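 HTR2A-CHO cells, plated 18 h at 37 C/5% CO2, dye-loaded 1 h at 37 C; compounds in DMSO added by pin tool (agonist mode). Intracellular calcium flux read as kinetic fluorescence on FDSS over 2 min at 1 s intervals.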

[11] = biological target: Muscarinic acetylcholine receptor M1 (Homo sapiens) (UniProt P11229); experiment: Cholinergic receptor muscarinic 1 (CHRM1) small molecule agonists, cell-based qHTS assay (AID 1963589); further: nearly all actives have a fitted effect of over 35% in size
Chain of Muscarinic acetylcholine receptor M1 (Homo sapiens) (P11229 whole entry, looked up): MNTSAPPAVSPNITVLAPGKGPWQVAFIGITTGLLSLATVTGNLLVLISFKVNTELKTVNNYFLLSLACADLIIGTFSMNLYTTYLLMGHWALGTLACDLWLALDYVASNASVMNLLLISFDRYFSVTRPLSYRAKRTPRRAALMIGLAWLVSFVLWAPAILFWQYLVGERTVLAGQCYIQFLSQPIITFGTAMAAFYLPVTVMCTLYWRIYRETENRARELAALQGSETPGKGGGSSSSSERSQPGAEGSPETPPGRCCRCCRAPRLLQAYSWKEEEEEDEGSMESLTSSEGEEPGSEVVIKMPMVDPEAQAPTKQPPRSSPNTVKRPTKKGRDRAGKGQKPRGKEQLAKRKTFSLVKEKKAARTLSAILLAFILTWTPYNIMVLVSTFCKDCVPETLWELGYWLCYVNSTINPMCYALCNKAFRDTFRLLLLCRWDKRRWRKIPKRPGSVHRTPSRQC
Outline: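 Cells were plated and incubated 18 h at 37 C/5% CO2, loaded with calcium dye for 1 h at 37 C, then treated with compounds in DMSO. Fluorescence was recorded kinetically at 1 sec intervals.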

[12] = biological target: Beta-2 adrenergic receptor (Homo sapiens) (UniProt P07550); experiment: Adrenergic beta2 receptor (ADRB2) small molecule antagonists, cell-based qHTS assay (AID 1963592); further: series mostly up to about 92 µM; nearly all actives have a fitted effect of over 50% in size
Chain of Beta-2 adrenergic receptor (Homo sapiens) (P07550 whole entry, looked up): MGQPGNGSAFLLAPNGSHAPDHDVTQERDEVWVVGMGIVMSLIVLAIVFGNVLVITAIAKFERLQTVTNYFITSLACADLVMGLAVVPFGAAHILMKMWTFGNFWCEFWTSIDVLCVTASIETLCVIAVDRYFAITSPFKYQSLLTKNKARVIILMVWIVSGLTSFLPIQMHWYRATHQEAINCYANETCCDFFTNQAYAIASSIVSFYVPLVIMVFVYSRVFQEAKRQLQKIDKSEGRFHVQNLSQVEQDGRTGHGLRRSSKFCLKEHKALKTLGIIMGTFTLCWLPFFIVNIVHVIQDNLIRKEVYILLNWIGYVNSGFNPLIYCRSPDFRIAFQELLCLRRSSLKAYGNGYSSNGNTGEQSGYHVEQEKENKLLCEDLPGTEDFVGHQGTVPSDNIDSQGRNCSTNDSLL
Outline: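 Assay format: CHO-ADRB2 cells, 18-20hr seeding at 37C/5% CO2, then compound plus 1nM isoproterenol agonist mix for 0.5hr RT. Homogeneous time-resolved fluorescence cAMP detection after 1hr, expressed as 665/615 nm ratio.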

[13] = biological target: Beta-2 adrenergic receptor (Homo sapiens) (UniProt P07550); experiment: Adrenergic beta2 receptor (ADRB2) small molecule agonists, cell-based qHTS assay (AID 1963593);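 further: CHO cells stably overexpressing human ADRB2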
Outline: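 CHO cells stably over-expressing ADRB2 were plated overnight at 37C, then dosed with compounds plus a stimulation mix containing 100uM IBMX and 25uM Ro-20-1724 for 0.5hr at room temperature. cAMP was measured by HTRF competition, 1hr.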

[14] = biological target: D(2) dopamine receptor (Homo sapiens) (UniProt P14416); experiment: Dopamine D2 receptor (DRD2) small molecule agonists, cell-based qHTS assay (AID 1963594); further: nearly all actives have a fitted effect of over 35% in size
Chain of D(2) dopamine receptor (Homo sapiens) (P14416 whole entry, looked up): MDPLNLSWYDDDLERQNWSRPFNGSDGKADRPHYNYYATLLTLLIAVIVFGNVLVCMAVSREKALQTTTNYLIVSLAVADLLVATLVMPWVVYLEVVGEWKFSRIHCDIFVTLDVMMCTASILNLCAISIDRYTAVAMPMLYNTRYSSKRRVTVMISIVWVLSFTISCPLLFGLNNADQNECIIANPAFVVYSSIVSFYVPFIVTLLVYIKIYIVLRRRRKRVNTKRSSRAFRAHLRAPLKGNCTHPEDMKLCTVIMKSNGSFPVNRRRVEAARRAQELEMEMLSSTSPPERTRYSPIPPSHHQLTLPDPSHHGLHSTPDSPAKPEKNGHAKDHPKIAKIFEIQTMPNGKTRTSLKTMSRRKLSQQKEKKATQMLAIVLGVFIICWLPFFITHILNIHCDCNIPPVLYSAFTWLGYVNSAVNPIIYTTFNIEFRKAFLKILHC
Outline: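 HEK293 cells stably expressing DRD2 were cultured 24 h at 37 C, then given Ro20-1724 (0.1 mM final) and compounds for 10 min at room temperature. NKH477 (200nM) was then added for 30 min. cAMP was read by HTRF.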

[15] = biological target: D(2) dopamine receptor (Homo sapiens) (UniProt P14416); experiment: Dopamine D2 receptor (DRD2) small molecule antagonists, cell-based qHTS assay (AID 1963595; active means well fitted inhibition curve with a large enough effect in the signal ratio in the repeat runs, with a control signal flat; the % refers to the signal ratio; further: potency means the concentration at half of the fitted maximal effect)
Outline: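 DRD2-HEK293; 0.1 mM Ro20-1724; cpd 10 min RT; NKH477 200 nM + quinpirole 12 nM, 30 min RT; HTRF cAMP (cAMP-d2/anti-cAMP cryptate), 665/620 nm ratio after 1 h.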

[16] = p53 small molecule agonists, cell-based qHTS assay (AID 1963582; active means well fitted activation curve with a large enough effect in the signal ratio in the repeat runs, not every such curve was filed as active; the % refers to the signal ratio)
Outline: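 Cells carrying a p53-responsive bla reporter are treated with test compounds for 16 h at 37 C; beta-lactamase activity is then detected with LiveBLAzer B/G FRET substrate after 2 h at room temperature.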

[17] = biological target: 5-hydroxytryptamine receptor 2A (Homo sapiens) (UniProt P28223); experiment: 5-hydroxytryptamine receptor 2A (HTR2A) small molecule antagonists, cell-based qHTS assay (AID 1963586); further: nearly all actives have a fitted effect of over 45% in size
Outline: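 CHO cells stably expressing human HTR2A were plated for 18 h at 37 C, then loaded with calcium dye for 1 h. Compounds were preincubated 5 min at room temperature before DOI (4 nM solution) was added. Kinetic fluorescence was read for 3 min.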

[18] = biological target: Muscarinic acetylcholine receptor M1 (Homo sapiens) (UniProt P11229); experiment: Cholinergic receptor muscarinic 1 (CHRM1) small molecule antagonists, cell-based qHTS assay (AID 1963588); further: nearly all actives have a fitted effect of over 40% in size
Outline: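 Compounds were tested at 15 concentrations in three independent runs. Dye-loaded CHRM1-CHO cells were exposed 5 min at room temperature before stimulation by acetylcholine added at 50nM. Intracellular calcium was read kinetically on FDSS for 3 min.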

[19] = cAMP Responsive Elements (CRE) small molecule agonists, cell-based qHTS assay (AID 1963590)
Outline: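 Cells carrying a CRE-driven beta-lactamase reporter (HEK 293T) are seeded, incubated overnight (18 h), and treated with test compounds for 3 h at 37 C; reporter activity is then detected with a FRET substrate after 2 h at room temperature.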

[20] = cAMP Responsive Elements (CRE) small molecule antagonists, cell-based qHTS assay (AID 1963591; active means well fitted inhibition curve with a large enough effect in the signal ratio in the repeat runs, not every such curve was filed as active; the % refers to the signal ratio)
Outline: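 Cells (CRE-bla HEK 293T, DMEM with 10% dialyzed FBS and 25 mM HEPES) are seeded and incubated 18 h. Compounds are added with NKH477 agonist at 0.25 uM final for 3 h, then FRET substrate for 2 h.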

Row | SMILES | Potency [1] | Potency [2] | Potency [3] | Potency [4] | Potency [5] | Potency [6] | Potency [7] | Potency [8] | Potency [9] | Potency [10] | Potency [11] | Potency [12] | Potency [13] | Potency [14] | Potency [15] | Potency [16] | Potency [17] | Potency [18] | Potency [19] | Potency [20]
1 | O=C1NC(=O)[C@@H]2CC=CC[C@H]12 | inactive | inactive | inactive | inactive | inactive | inactive | inactive | inactive | inactive | inactive | inactive | inactive | inactive | inactive | inactive | – | – | – | – | –
2 | CC1(CO)CN(c2ccccc2)NC1=O (centres undefined) | inactive | inactive | inactive | inactive | inactive | inactive | inactive | – | inactive | inactive | inactive | inactive | inactive | inactive | inactive | inactive | inactive | inactive | inactive | inactive
3 | NC(=O)CCCCC1CCSS1 (centres undefined) | inactive | inactive | inactive | inactive | inactive | inactive | inactive | – | inactive | inactive | inactive | inactive | – | inactive | inactive | inactive | inactive | inactive | inactive | inactive
4 | CC(C)OC(=O)OCOP(=O)(CO[C@H](C)Cn1cnc2c(N)ncnc21)OCOC(=O)OC(C)C | inactive | inactive | inactive | inactive | inactive | inactive | inactive | inactive | – | – | inactive | inactive | – | inactive | inactive | inactive | – | inactive | inactive | inactive
5 | CC(=O)[O][Al] | inactive | inactive | inactive | inactive | inactive | inactive | inactive | – | inactive | inactive | inactive | inactive | – | inactive | inactive | inactive | inactive | inactive | inactive | inactive
6 | [O-][N+](=Nc1ccccc1)c1ccccc1 | inactive | inactive | inactive | inactive | inactive | inactive | inactive | inactive | – | inactive | inactive | inactive | inactive | inactive | inactive | inactive | – | inactive | inactive | inactive
7 | CN(C)CCCN1c2ccccc2CCc2ccc(Cl)cc21 | 61.1 µM (active) | inactive | inactive | inactive | inactive | inactive | 40.8 µM (active) and inactive | inactive | inactive | – | – | inactive | inactive | inactive | 61.1 µM (active) and 18.8 µM (active) | – | – | – | inactive | inactive
